Only some compounds are listed: those with a hit (about 3.7% of all), similar ones and a draw of the others.
BJeLR lethal = kills HRASV12-expressing BJeLR cells. BJeLR (HRASV12) viability, CellTiter-Glo ATP luminescence, 48 h. inhibition, % (no concentration beside the values). 0.17% of 300,000 active; in the data active = inhibition above about 50%; inconclusive = no clear call, values can overlap the other calls
BoNT F protease = BoNT F light chain protease inhibition. Multiplex microsphere protease cleavage assay, flow cytometry. inhibition, % at 10 µM. 0.22% of 360,000 active. AID 588497; in the data active = inhibition above about 35%, passing the limit was not always enough; inconclusive = no clear call, values can overlap the other calls; also: plate controls were buffer without enzyme for full effect and enzyme alone for no effect
BoNT-A LC inh2 = blocks Botulinum neurotoxin A light chain protease; inhibition, % at 10 µM; multiplex microsphere protease substrate cleavage, flow cytometry; 0.17% of 360,000 active; AID 588499; also: plate controls were buffer without enzyme for full effect and enzyme alone for no effect
Anthrax LF prot = inhibitors of Bacillus anthracis lethal factor protease; P15917; multiplex microsphere protease cleavage assay, LF; inhibition, % at 10 µM; 0.12% of 360,000 active; AID 588501; also: plate controls were buffer without enzyme for full effect and enzyme alone for no effect
Target sequence (P15917 whole entry, looked up): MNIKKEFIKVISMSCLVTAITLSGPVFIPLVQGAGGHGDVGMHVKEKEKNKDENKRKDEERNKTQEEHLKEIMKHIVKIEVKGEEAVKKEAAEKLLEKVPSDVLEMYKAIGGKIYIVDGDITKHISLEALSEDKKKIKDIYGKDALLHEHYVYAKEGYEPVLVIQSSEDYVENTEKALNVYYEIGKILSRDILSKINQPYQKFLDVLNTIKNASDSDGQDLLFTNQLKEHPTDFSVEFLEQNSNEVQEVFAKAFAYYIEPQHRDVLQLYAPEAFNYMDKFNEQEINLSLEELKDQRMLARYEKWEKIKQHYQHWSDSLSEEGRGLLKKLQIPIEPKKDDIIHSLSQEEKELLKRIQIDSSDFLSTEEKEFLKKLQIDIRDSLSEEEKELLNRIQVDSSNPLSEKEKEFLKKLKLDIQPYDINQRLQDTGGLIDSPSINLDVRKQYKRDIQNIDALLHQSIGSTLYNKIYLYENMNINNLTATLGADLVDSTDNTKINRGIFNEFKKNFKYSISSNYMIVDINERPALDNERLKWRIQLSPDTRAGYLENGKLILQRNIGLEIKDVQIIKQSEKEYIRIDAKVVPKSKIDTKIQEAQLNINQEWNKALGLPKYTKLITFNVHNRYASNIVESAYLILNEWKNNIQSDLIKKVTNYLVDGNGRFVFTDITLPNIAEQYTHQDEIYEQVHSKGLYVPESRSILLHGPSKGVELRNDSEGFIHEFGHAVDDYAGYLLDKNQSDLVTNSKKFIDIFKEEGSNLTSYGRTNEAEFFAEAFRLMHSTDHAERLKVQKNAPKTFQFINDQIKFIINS
Vc quorum ag = inducers of Vibrio cholerae quorum light production without autoinducers; V. cholerae BH1578 lux reporter, luminescence, 6 h; 0.16% of 350,000 active; activation, % at 18.7 µM; in the data active = activation mostly above about 9.7%, no sharp cut-off; inconclusive = no clear call, values can overlap the other calls; inactive = mostly below about 3.7%
Autofluor counter = counter-screen for toxin protease inhibitors: compound fluorescence | compound autofluorescence counterscreen, microsphere flow cytometry; active compounds read high | fluorescence intensity (concentration not given with the values) | 3.1% of 360,000 active; in the data active = fluorescence intensity above about 16000; inconclusive = no clear call, values can overlap the other calls
The depositor's hits bear a star; i = inactive; ? = inconclusive; . = no result given. Rule as the data show it, unless noted: active = inhibition above about 30%; inconclusive = no clear call, values can overlap the other calls; inactive = below that.

SMILES	BJeLR lethal	BoNT F protease	BoNT-A LC inh2	Anthrax LF prot	Vc quorum ag	Autofluor counter
COc1ccccc1-c1c(NC(=O)c2ccco2)n(-c2ccccc2)nc(C)c1=O	2	.	.	.	.	.
CCN1CCCC1CNC(=O)CCNC(=O)c1cc(OC)c(OC)c(OC)c1 (stereo not drawn)	9	0	0	-6	-6	10740
CCc1nc2ccc(C(=O)N(C)C(C)C)cn2c1N(CC)Cc1cccc(Br)c1	.	-1	0	-5	-1	3105
C=CCc1ccccc1OCC(O)CN1CCOCC1 (stereo not drawn)	1	16	4	-1	-1	3221
O=C(c1cccs1)N(Cc1ccccn1)Cc1ccco1	1	-1	-1	-3	0	24079*
COc1cccc(C(C)(O)c2nc(-c3cccc(C(C)C)c3)cs2)c1 (stereo not drawn)	.	-4	0	1	0	2852
COc1ccc(OC)c(NC(=O)CCNS(=O)(=O)c2ccc3c(c2)CC(C)N3C(C)=O)c1 (stereo not drawn)	.	-10	0	-11	-1	3876
CCCCNS(=O)(=O)c1ccc(OC)c2ncccc12	3	2	?	0	i	19492*
Cc1ccc(S(=O)(=O)n2cccc2/C=C/[N+](=O)[O-])cc1	.	2	0	-6	i	2903
COc1ccc(NC(=O)CSC2CCCCC2)cc1	1	-3	-3	2	1	21701*
CCn1c(=O)n(CC)c2cc(S(=O)(=O)Nc3ccccc3C)c(C)cc21	6	0	?	-6	i	23798*
CCCCNC(=S)NCc1ccc2c(c1)cc(C)n2C	-11	-76	30*	-42	0	3100
COc1cc(-c2nn3c(COc4ccccc4)nnc3s2)cc(OC)c1OC	0	1	-1	2	6	23486*
COC(=O)c1[nH]c(C)c(/C(O)=C2\C(=O)C(=O)N(CCN(C)C)C2c2cccc(OC)c2OC)c1C (stereo not drawn)	-11	0	0	-1	1	9911
COc1cc(NC(=O)Cn2c(C)cc3ccccc3c2=O)cc(OC)c1OC	8	-6	1	-2	i	4177
Cn1c2c(c(=O)[nH]c1=O)C(c1ccc(O)cc1)C1=C(N2)c2ccccc2C1=O (stereo not drawn)	-4	0	0	-6	25*	4288
COc1cccc(C(=Cc2ccc([N+](=O)[O-])cc2)C(=O)O)c1	.	0	0	-2	-5	3443
COc1cc2c(cc1OC)CN(C(=O)C1(c3ccccc3)CC1)CC2	2	3	?	0	i	19639*
CCOc1cccc(C(=O)N(Cc2ccc(F)cc2)C2CCS(=O)(=O)C2)c1 (stereo not drawn)	-2	-2	?	0	-3	21464*
CCCCN(C)c1c(C)nc2ccc(C(=O)N(C)Cc3ccco3)cn12	.	8	0	-4	i	3577
COc1ccc(OC)c(NC(=O)Nc2nc(C(N)c3ccccc3Cl)cs2)c1 (stereo not drawn)	.	-16	0	-12	-1	2836
COc1ccc(C(=O)Nc2cc(OC)c(NC(=O)Nc3ccccc3)cc2OC)cc1	.	-6	0	-6	i	3528
CCc1[nH]c(=O)c(C#N)c2c1CSC(C)(C)C2	11	2	?	0	i	23170*
CCCCc1ccc(S(=O)(=O)NC(=O)C2(C)CCN2C(=O)Cc2ccccc2)cc1 (stereo not drawn)	.	0	0	-8	0	3374
C=C(C)CSc1nc2ncccc2[nH]1	1	1	0	1	-5	2814
SMILES	BJeLR lethal	BoNT F protease	BoNT-A LC inh2	Anthrax LF prot	Vc quorum ag	Autofluor counter
CCOC(=O)c1[nH]c(C)c(/C(O)=C2\C(=O)C(=O)N(CCN(C)C)C2c2ccc(C)o2)c1C (stereo not drawn)	1	-3	-4	-1	0	21142*
O=C(Nc1ccc(NC(=O)c2cccs2)c(Cl)c1)c1ccco1	-2	0	1	1	0	2204
O=C(Nc1ccccc1-c1ccccc1)c1ccc(Br)o1	3	-55	-4	-22	0	?
COc1cccc(C(=O)/C=C/Nc2cc(C)ccc2O)c1	-8	-1	0	-2	i	23605*
CC1=CC(C)(C)N(S(=O)(=O)c2ccc(C)cc2)c2cc(C)ccc21	55*	5	1	1	i	10759
CC(C)n1nnnc1C1c2ccccc2C(=O)N1Cc1cccnc1 (stereo not drawn)	.	4	0	-8	.	5866
Cc1ccc(OCc2nnc(SCC(=O)Nc3cc(C)on3)n2C)cc1	-10	2	2	-6	0	21396*
COc1cccc(N2CCN(Cc3cccnc3)CC2)c1	0	-4	0	-4	0	20710*
CC1(C(=O)N2Cc3ccccc3C2)CCN1C(=O)C1(c2ccc(Cl)cc2)CC1 (stereo not drawn)	.	2	0	3	0	2799
OCc1cccc(-c2cnc3c(Nc4cccc(OC(F)(F)C(F)F)c4)nccn23)c1	.	3	0	-12	i	2769
c1ccc(-c2nc(C3CCCCC3)no2)cc1	5	-38	0	-6	i	3439
COc1ccc(CCNCc2ccccn2)cc1OC	0	-3	-2	-4	-1	16567*
Nc1ccc2c(c1)[nH]c(=O)c1cc(N)ccc12	.	-23	0	-16	i	3527
CCOc1ccccc1Nc1nnc(SCC(=O)N2CCCC2)s1	-1	-2	0	-8	0	8546
O=c1c2ccccc2nc(-c2ccoc2)n1-c1ccccc1Cl	-1	2	1	-2	-5	22805*
O=C(c1ccco1)N1CCCSC1=Nc1ccccc1	1	-3	-1	-2	1	21959*
COc1ccc(C(=O)C(C)OC(=O)C2CC3CCCC(C2)C3=O)cc1 (stereo not drawn)	.	0	0	3	-1	2783
CCN(CC)C(=O)CSc1nc2c(sc(=S)n2-c2ccccc2OC)c(=O)n1-c1ccccc1	-9	-8	-4	9	i	3828
Cc1ccc(S(=O)(=O)CCSc2ccc(C(F)(F)F)cn2)cc1	-1	36*	-2	?	0	4179
Cc1cc(C)c(C(=O)C(C)OC(=O)Cn2cnc3c2c(=O)n(C)c(=O)n3C)cc1C (stereo not drawn)	-6	8	-1	0	i	6118
Cc1cccc(/C=N\Nc2cn[nH]c(=O)c2Cl)c1	17	11	12	3	-1	17627*
COc1cccc(CN2C(=O)CCC2(C)C(=O)NC2CCCCC2)c1 (stereo not drawn)	-8	-7	0	-7	0	4481

Compound activity: PubChem, several laboratories
